Some test systems named below: NCI-H23 lung; NCI-H226 lung; NCI-H322M lung; HOP-62 NSCLC; NCI-H460 lung; NCI-H522 lung; A549/ATCC NSCLC; 786-0 renal; COLO 205 colon; DU-145 prostate; K-562 leukemia; MALME-3M melanoma; MDA-MB-231 breast; RXF 393 renal; SF-268 CNS; SF-539 CNS; UACC-257 melanoma; M14 melanoma; HCT-15 colon; SF-295 CNS.
Holding throughout (assay): NCI-60 one-dose screen, 48 h (100 = growth as untreated, 0 = no growth, -100 = all killed)
What all share (details): 10 µM unless noted

Compounds without any hit were thinned out: in the full panel of roughly 83,000, 20% have a hit.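 Results are percent growth after 48 hours of single-concentration exposure. 100 means growth as in untreated cells, lower positive values show inhibition; negative values down to -100 show cell death.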 A number with no mark means an inactive call. The source made the active and inactive calls. The calls were made as follows: active = growth percent below 10; inactive = the rest.

Take `O=[P@@]1(c2ccccc2)O[C@H](COCc2ccccc2)[C@@H](OCc2ccccc2)[C@H](OCc2ccccc2)[C@H]1NCc1ccccc1`: the growth in the assay on NCI-H23 lung was 20.5%; with NCI-H226 lung, 40.6%; in the assay with NCI-H322M lung, 47.9%; with HOP-62 NSCLC it was 54.3%; with NCI-H460 lung it was 4.06% (active); in the assay on NCI-H522 lung, 20.5%. The growth in the assay with A549/ATCC NSCLC is 13.3%; with 786-0 renal, 13.9%; with COLO 205 colon, -57.2% (active); with DU-145 prostate it was 45.7%; in the assay on K-562 leukemia, 6.58% (active); in the assay with MALME-3M melanoma it was -7.61% (active). Besides, the growth with MDA-MB-231 breast was 13.6%; in the assay on RXF 393 renal it was 28.7%; with SF-268 CNS, 32.2%; in the assay on SF-539 CNS, 27.2%; in the assay on UACC-257 melanoma it was 22.5%; in the assay with M14 melanoma it was 15.2%. Moreover, in the assay on HCT-15 colon, the growth is 15.9%.

For `COc1ccc2c(c1)/C(=C\c1c[nH]c3ccc(F)cc13)C(=O)N2`, the growth with NCI-H23 lung is 81.4%; in the assay on NCI-H226 lung it was 92.6%; in the assay with NCI-H322M lung it was 75.9%; in the assay on HOP-62 NSCLC, 88.8%; in the assay on NCI-H460 lung it was 87.7%; in the assay with NCI-H522 lung it was 80%. In addition, the growth in the assay on A549/ATCC NSCLC is 70%; with 786-0 renal, 96.5%; with COLO 205 colon, 103%; with DU-145 prostate it was 84%; in the assay on K-562 leukemia, 62.5%; in the assay with MALME-3M melanoma, 120%. Besides, the growth is 106% with MDA-MB-231 breast; 95.4% in the assay with RXF 393 renal; 100% in the assay with SF-295 CNS; 91.8% in the assay with SF-539 CNS; 108% with UACC-257 melanoma; 105% in the assay on M14 melanoma.

Turning to `O=C(Nc1ccc(OCc2nnc(-c3ccccc3)o2)c(F)c1)Nc1ccc(Cl)c(C(F)(F)F)c1`, the growth in the assay with NCI-H23 lung is 8.65% (active); in the assay on NCI-H226 lung, 59.3%; in the assay with NCI-H322M lung, 28.8%; in the assay with HOP-62 NSCLC it was 13.6%; with NCI-H460 lung it was -0.0623% (active); in the assay with NCI-H522 lung, 13.9%. The growth in the assay with A549/ATCC NSCLC is 11.6%; in the assay on 786-0 renal, 53.2%; in the assay with COLO 205 colon, -46.3% (active); in the assay on DU-145 prostate, 10%; in the assay on K-562 leukemia, 12.9%; in the assay on MALME-3M melanoma, 8.78% (active). The growth in the assay on MDA-MB-231 breast is 29.3%; in the assay on RXF 393 renal it was 45.9%; with SF-268 CNS, 36.2%; with SF-539 CNS, 36.1%; in the assay with UACC-257 melanoma, 28.3%; in the assay on M14 melanoma it was 23.8%. The growth in the assay with HCT-15 colon was 11.8%.

Turning to `CCC(C)CC(C)C(=O)c1c(O)ccn(O)c1=O` (stereo unspecified), the growth in the assay on NCI-H23 lung is 25.2%; in the assay with NCI-H226 lung, 95.8%; with NCI-H322M lung it was 52.5%; in the assay on HOP-62 NSCLC, 24%; in the assay on NCI-H460 lung, 23.7%; in the assay on NCI-H522 lung, 33.2%. Moreover, the growth in the assay with A549/ATCC NSCLC was 22.6%; with 786-0 renal, 70%; in the assay on COLO 205 colon, 108%; in the assay with DU-145 prostate, 42.7%; with K-562 leukemia, 18.2%; in the assay with MALME-3M melanoma, 42.1%. Besides, the growth was 45.3% with MDA-MB-231 breast; 35.4% in the assay on RXF 393 renal; 26.4% in the assay on SF-268 CNS; 5.81% (active) in the assay with SF-539 CNS; 27.1% with UACC-257 melanoma; 15.5% in the assay with M14 melanoma. Also, the growth in the assay with HCT-15 colon was 25.3%.

Take `Nc1nonc1-c1nc2ccccc2n1CC(=O)Nc1ccc2c(c1)COC2=O`: the growth in the assay with NCI-H23 lung is 86.3%; with NCI-H226 lung, 87.7%; with NCI-H322M lung, 107%; in the assay with HOP-62 NSCLC, 83.8%; with NCI-H460 lung it was 95.7%; in the assay with NCI-H522 lung, 61.6%. The growth was 88.8% with A549/ATCC NSCLC; 93% in the assay on 786-0 renal; 98.4% with COLO 205 colon; 108% in the assay with DU-145 prostate; 38.9% in the assay with K-562 leukemia; 79.4% in the assay with MALME-3M melanoma. The growth is 82.1% in the assay with MDA-MB-231 breast; 93.7% in the assay on RXF 393 renal; 90.3% in the assay with SF-268 CNS; 86.5% in the assay on SF-539 CNS; 90.1% with UACC-257 melanoma; 72.9% in the assay with M14 melanoma. Further, the growth in the assay with HCT-15 colon is 70.5%.

`COC(=O)c1ccc2c(c1)nc(-c1ccc(O)c(OC)c1)n2-c1cc(C(C)(C)C)[nH]n1`: the growth in the assay with NCI-H23 lung is 93.3%; with NCI-H226 lung it was 106%; with NCI-H322M lung it was 103%; with HOP-62 NSCLC, 128%; with NCI-H460 lung, 96.3%; with NCI-H522 lung it was 78.7%. Moreover, the growth with A549/ATCC NSCLC is 87.9%; in the assay with 786-0 renal, 97.7%; in the assay on COLO 205 colon, 120%; in the assay on DU-145 prostate, 118%; in the assay with K-562 leukemia, 90.6%; in the assay on MALME-3M melanoma it was 114%. The growth in the assay on MDA-MB-231 breast was 97.7%; with RXF 393 renal it was 131%; with SF-268 CNS it was 104%; in the assay on SF-539 CNS, 105%; with UACC-257 melanoma, 101%; in the assay with M14 melanoma it was 95.7%. Moreover, in the assay on HCT-15 colon, the growth is 115%.

On to `Nc1nc(N)c([N+](=O)[O-])c(=O)[nH]1`, for which the growth with NCI-H23 lung was 97.8%; in the assay on NCI-H226 lung, 102%; in the assay with NCI-H322M lung, 104%; with HOP-62 NSCLC, 84.7%; with NCI-H460 lung, 106%; in the assay with NCI-H522 lung, 103%. Moreover, the growth with A549/ATCC NSCLC is 97.8%; with 786-0 renal it was 110%; in the assay on COLO 205 colon, 109%; with DU-145 prostate, 113%; in the assay on K-562 leukemia, 108%; with MALME-3M melanoma it was 118%. The growth in the assay on MDA-MB-231 breast was 115%; in the assay with RXF 393 renal it was 114%; in the assay with SF-268 CNS, 115%; in the assay on SF-539 CNS, 106%; with UACC-257 melanoma it was 103%; in the assay on M14 melanoma it was 106%. For the same molecule, the growth in the assay with HCT-15 colon was 104%.

Take `S=C1SCN(Cc2ccccc2)CN1Cc1ccco1`: the growth in the assay on NCI-H23 lung is 94.1%; with NCI-H226 lung it was 111%; in the assay with NCI-H322M lung it was 112%; in the assay on HOP-62 NSCLC it was 85.3%; with NCI-H460 lung, 105%; with NCI-H522 lung, 4.84% (active). In addition, the growth in the assay with A549/ATCC NSCLC was 101%; in the assay on 786-0 renal, 90.5%; in the assay with COLO 205 colon it was 83.3%; with DU-145 prostate, 68.3%; with K-562 leukemia, 11.6%; in the assay on MALME-3M melanoma, 94%. Moreover, the growth is 91.3% in the assay with MDA-MB-231 breast; 101% with RXF 393 renal; 94.2% in the assay on SF-268 CNS; 65.8% in the assay with SF-539 CNS; 72.4% with UACC-257 melanoma; 87.1% in the assay on M14 melanoma. Besides, the growth in the assay on HCT-15 colon is 41.7%.

The record behind these values is PubChem BioAssay (NCI).
